# PubChem BioAssay (NCI)
# About 83,000 compounds went through this panel and 20% of them were active in at least one assay; those are over-represented in the sample as a whole.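 Testing used 96-well plates and a 48-hour single-concentration exposure. Example: -40 means 40% of the starting cells died.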 Unmarked numbers belong to inactive results. The source made the active and inactive calls. How the source made its calls: active means growth percent below 10; inactive means the rest.
# Tested on: HOP-92 NSCLC
# Test: NCI-60 one-dose screen, 48 h (100 = growth as untreated, 0 = no growth, -100 = all killed)
# Conditions: 10 µM unless noted
row,SMILES,growth
1,CCN(CC)CCCNc1ccnc2cc3ccccc3cc12,55.6%
2,Cc1ccc2cccc(Oc3ccc(Nc4ncnc5onc(-c6ccccc6)c45)cc3)c2n1,26.3%
3,CCCc1c(C)c2sc(=O)[nH]c2[nH]c1=O,104%
4,CC(C)[C@H](NC(=O)Cn1cc(C(=O)O)nn1)C(=O)O,99.2%
5,CC1CCCCN1CCCNC(=O)c1ccc2c(c1)sc1nc(-c3ccc(F)cc3)cn12 (centres undefined),83.1%
6,CN(C)c1ccc(/C=C/c2ccnc3c(O)cccc23)cc1,53.5%
7,NC(=O)CSc1nc(-c2ccc(F)cc2)cc(-c2ccco2)n1,101%
8,Clc1ccc(COc2ccc(Nc3ncnc4onc(-c5ccccc5)c34)cc2)cc1,82.9%
9,O=S1(=O)N(Cc2ccccc2)[C@@H](Cc2ccccc2)C2O[C@H]2[C@H](Cc2ccccc2)N1Cc1ccccc1 (some centres undefined),114%
10,COc1cc(/C=C2\CN(C)C/C(=C\c3cc(CN4CCCC4)c(O)c(OC)c3)C2=O)cc(CN2CCCC2)c1O,66.8%
11,COc1cc(/C=C2\CN(S(=O)(=O)c3ccccc3)C/C(=C\c3cc(CN4CCCC4)c(O)c(OC)c3)C2=O)cc(CN2CCCC2)c1O,-11.3% (active)
12,COc1ccc(-c2nc(N3CCN(C(=O)C4CCCCC4)CC3)c3c4c(sc3n2)CCCC4)cc1,44.8%
13,Nc1cccc(Nc2cc(S(=O)(=O)O)c(N)c3c2C(=O)c2ccccc2C3=O)c1,132%
14,CCCCNc1nc(NC(C)(C)C)nc(NC(C)(C)C)n1,48.6%
15,COc1ccc(OC)c(NC(=O)/C(C#N)=C/c2ccco2)c1,51.1%
16,O=c1oc2ccc(Br)cc2c(=O)n1-c1ccc(Cl)cc1F,-12.6% (active)
17,COc1ccc(C2=NN(/C=C3\SC(=O)NC3=Nc3ccc(F)cc3)C(c3ccc(F)cc3)C2)cc1 (centres undefined),99.7%
18,Nc1no[n+]([O-])c1-c1nnc2c(n1)-c1ccccc1C2=O,55.1%
19,C=CCN1C(=O)/C(=c2\sc3n(c2=O)NC2C(N=3)N(CC)C(=O)N2CC)c2ccccc21 (centres undefined),108%
20,O=C1/C(=C/c2ccc(O)cc2)COc2ccc(O)cc21,124%
21,COc1cc(/C=C/C(=O)c2c(C)nc3ccccc3c2/C=C/c2ccccc2)cc(OC)c1OC,14.6%
22,O=c1oc2ccc(F)cc2c(=O)n1-c1ccc(Cl)cc1F,-14.3% (active)
23,CC1(C)CC2(C)OC2C2(C1)N=NC(=Nc1ccccc1)O2 (centres undefined),87.6%
24,CCN1C(=O)N(CC)C2Nn3c(s/c(=C4\C(=O)N(C(C)C)c5ccccc54)c3=O)=NC21 (centres undefined),13.9%
25,O=c1c(-c2nc3ccccc3[nH]2)cc2ccccc2n1Cc1cn(Cc2ccc(F)cc2)nn1,34.9%

# Tested on: NCI-H522 lung
# Test: as above
# Conditions: 10 µM unless noted
row,SMILES,growth
1,O=NN(Cc1cccnc1)C(=O)NC1CCCCC1,90.5%
2,FC(F)(F)c1cccc(CNC2CCN(CCc3ccccc3)CC2)c1,86.7%
3,COc1ccc(CCN2C(=O)/C(=C/c3ccc(C4Oc5ccccc5C5CC(c6cccc(OC)c6)=NN54)cc3)SC2=S)cc1 (centres undefined),90.3%
4,COc1cc(-c2c3c(cn2S(=O)(=O)c2ccccc2)-c2nc(N)sc2CC3)cc(OC)c1OC,19.9%
5,CCC1=C[C@@H]2CN(C1)Cc1c([nH]c3ccccc13)[C@@](C(=O)OC)(c1cc3c(cc1OC)N(C)[C@H]1[C@@](O)(C(=O)OC)[C@H](OC(C)=O)[C@]4(CC)[C@@H]5C[C@@H]5CN5CC[C@]31[C@@H]54)C2,-14.5% (active)
6,O=C(O)CCCN1C(=O)C2C3CCC(C3)C2C1=O (centres undefined),88%
7,CCOC(=O)CSc1c(-c2ccccc2)c2cc(Cl)ccc2[nH]c1=O,91.2%
8,COc1ccc(C2C3=C(COC3=O)N(CCO)c3cc4c(cc32)CCC4)cc1 (centres undefined),37.8%
9,Cc1c(C(=O)OCCO)cc(-c2ccc(Cl)cc2)n1-c1ccc(Cl)cc1Cl,54.7%
10,NC1C(N)C(N)C1N (centres undefined),91.5%
11,Oc1[nH]c2ccccc2c1N=Nc1nnc2n1N=C(c1ccccc1)CS2,43.6%
12,O=NN(C(=O)NC1CCC(C(=O)O)CC1)C1CCC(C(=O)O)CC1 (centres undefined),98.7%
13,Nc1ccc(-c2nn3c(CCC(=O)c4nc5ncccc5[nH]4)nnc3s2)c(O)c1,81.2%
14,CCOc1ccc2c(c1)CN(Cc1ccc(Cl)cc1)CO2,72.9%
15,CCN(CC)CCCNc1ccnc2cc3ccccc3cc12,51.8%
16,Cc1ccc2cccc(Oc3ccc(Nc4ncnc5onc(-c6ccccc6)c45)cc3)c2n1,72.2%
17,CCCc1c(C)c2sc(=O)[nH]c2[nH]c1=O,96%
18,CC(C)[C@H](NC(=O)Cn1cc(C(=O)O)nn1)C(=O)O,104%
19,CC1CCCCN1CCCNC(=O)c1ccc2c(c1)sc1nc(-c3ccc(F)cc3)cn12 (centres undefined),102%
20,CN(C)c1ccc(/C=C/c2ccnc3c(O)cccc23)cc1,-10.9% (active)

row,SMILES,growth
1,NC(=O)CSc1nc(-c2ccc(F)cc2)cc(-c2ccco2)n1,94.5%
2,Clc1ccc(COc2ccc(Nc3ncnc4onc(-c5ccccc5)c34)cc2)cc1,71.3%
3,O=S1(=O)N(Cc2ccccc2)[C@@H](Cc2ccccc2)C2O[C@H]2[C@H](Cc2ccccc2)N1Cc1ccccc1 (some centres undefined),49.3%
4,COc1cc(/C=C2\CN(C)C/C(=C\c3cc(CN4CCCC4)c(O)c(OC)c3)C2=O)cc(CN2CCCC2)c1O,34.7%
5,COc1cc(/C=C2\CN(S(=O)(=O)c3ccccc3)C/C(=C\c3cc(CN4CCCC4)c(O)c(OC)c3)C2=O)cc(CN2CCCC2)c1O,-26.3% (active)
6,COc1ccc(-c2nc(N3CCN(C(=O)C4CCCCC4)CC3)c3c4c(sc3n2)CCCC4)cc1,-23.9% (active)
7,Nc1cccc(Nc2cc(S(=O)(=O)O)c(N)c3c2C(=O)c2ccccc2C3=O)c1,82.5%
8,CCCCNc1nc(NC(C)(C)C)nc(NC(C)(C)C)n1,52.8%
9,COc1ccc(OC)c(NC(=O)/C(C#N)=C/c2ccco2)c1,45.5%
10,O=c1oc2ccc(Br)cc2c(=O)n1-c1ccc(Cl)cc1F,-1.53% (active)
11,COc1ccc(C2=NN(/C=C3\SC(=O)NC3=Nc3ccc(F)cc3)C(c3ccc(F)cc3)C2)cc1 (centres undefined),91.2%
12,Nc1no[n+]([O-])c1-c1nnc2c(n1)-c1ccccc1C2=O,96%
13,C=CCN1C(=O)/C(=c2\sc3n(c2=O)NC2C(N=3)N(CC)C(=O)N2CC)c2ccccc21 (centres undefined),25.9%
14,O=C1/C(=C/c2ccc(O)cc2)COc2ccc(O)cc21,87.7%
15,COc1cc(/C=C/C(=O)c2c(C)nc3ccccc3c2/C=C/c2ccccc2)cc(OC)c1OC,-21% (active)
16,O=c1oc2ccc(F)cc2c(=O)n1-c1ccc(Cl)cc1F,-16.9% (active)
17,CC1(C)CC2(C)OC2C2(C1)N=NC(=Nc1ccccc1)O2 (centres undefined),15.1%
18,CCN1C(=O)N(CC)C2Nn3c(s/c(=C4\C(=O)N(C(C)C)c5ccccc54)c3=O)=NC21 (centres undefined),27.2%
19,O=c1c(-c2nc3ccccc3[nH]2)cc2ccccc2n1Cc1cn(Cc2ccc(F)cc2)nn1,19.5%
